# Test results from PubChem BioAssay (EPA / NIEHS).
# The source made the active and inactive calls. The calls were made as follows: active = hit-call score of the fitted dose curve at least 0.9, where 1 is the maximum; inactive = score below 0.9.
# Assay: APR_HepG2_CellLoss_72hr: Apredica 72-hour HepG2 Assay for Cell Loss (AID 2282915)
# Settings: high-content imaging
# Experimental: APR_HepG2_72hr is a cell-based, multiplexed-readout assay that uses HepG2, a human liver cell line, with measurements taken at 72 hours after chemical dosing in a 384-well plate.APR_HepG2_CellLoss_72hr is one of 10 assay component(s) measured or calculated from the APR_HepG2_72hr assay. It is designed to make measurements of cell number, a form of viability reporter, as detected with fluorescence intensity signals by HCS Fluorescent Imaging technology.Data from the assay component APR_HepG2_CellLoss_72hr was analyzed into 1 assay endpoint. This assay endpoint, APR_HepG2_CellLoss_72hr, was analyzed with bidirectional fitting relative to DMSO as the negative control and baseline of activity. Using a type of viability reporter, measures of all nuclear dna for gain or loss-of-signal activity can be used to understand the viability at the cellular-level. Furthermore, this assay endpoint can be referred to as a secondary readout, because this assay has produced multiple assay endpoints where this one serves a viability function. To generalize the intended target to other relatable targets, this assay endpoint is annotated to the cell cycle intended target family, where the subfamily is proliferation.
# Cells were treated with dimethyl sulfoxide (DMSO) as a solvent control at a final concentration of 0.5% v/v or with compounds in DMSO with a resulting final DMSO concentration of 0.5% v/v. Compound treatment was done at concentrations of 0.39, 0.78, 1.56, 3.12, 6.24, 12.5, 25, 50, 100, and 200 uM in duplicate on each plate. Cells were treated with compounds for 1, 24, or 72 hr. Carbonyl […] m-chloro-phenylhydrazone (CCCP) and taxol were used as positive controls for mitochondrial function and cytoskeletal stability, respectively; DMSO served as the negative control for this experiment. Cells were fixed by the direct addition of 50 uL formaldehyde in Hank's Balanced Salt Solution (HBSS) to a final concentration of 3.7%. After incubation in the fixation medium for 30 min at room temperature (293-298 K), cells were rinsed twice with HBSS and treated with cell permeabilization buffer (16 uL of 0.5% Triton X-100) for 10 min at room temperature (293-298 K) before labeling. For mitochondrial membrane potential and mitochondrial measurements, pre-fixed cells were incubated with 50 uL of MitoTracker Red CMXRos (Invitrogen) at a concentration of 250 nM for 30 min before fixation. In the remaining cases, post-fixed cells were labeled by incubation with a multiplexed mixture of primary antibodies in HBSS for 60 min at room temperature (293-298 K) to detect immunoreactivity of c-Jun (1:500), phospho-histone H3 (1:100), phospho-histone H2A.x (1:200), p53 (1:400), alpha-tubulin (1:200) and Hoechst 33342 (2 ug/mL). Cells were labeled for multiplexed imaging on two separate plates: a) Hoechst 33342, MitoTracker Red, phospho-histone H3, and alpha-tubulin, and b) Hoechst 33342, phospho-histone H2A.x, and c-Jun. A final rinse with HBSS (50 uL) was performed before analysis. The primary and secondary antibodies for the proteins were phospho-histone H3 (rabbit anti-phospho-histone H3 and FITC-donkey anti-rabbit IgG), phospho-histone H2A.x (mouse anti-phospho-histone H2A.x and FITC-donkey anti-mouse IgG), c-Jun (rabbit anti-phospho-c-Jun and Cy3-donkey anti-rabbit IgG), p53 (sheep anti-p53 and Cy5-donkey anti-sheep IgG), alpha-tubulin (mouse anti-alpha-tubulin and Cy5-donkey anti-mouse IgG). These antibodies are available as the CellCiphr HepG2 assay kit (Millipore).Digital images of each well were captured using a Cellomics ArrayScan VTI (Thermo Scientific Cellomics) (0.8 NA objective, 0.63x optical coupler, and XF-93 filter set) at 20x magnification. The images were acquired using the autofocus feature of the ArrayScan instrument, which entails the following steps. First, the camera focuses on channel 1 (Hoechst 33342), where nuclei are identified. Second, a Z offset of 1 um is used for capturing mitochondria (MitoTracker Red). […]
Structure (SMILES),outcome,AC50
Cc1cc(C)cc(C)c1,inactive,–
O=C(N[C@H]1CN2CCC1CC2)c1ccc2c(c1)OCCO2,inactive,–
COc1ccccc1N,inactive,–
Oc1c(Cl)cc(Cl)cc1Cl,inactive,–
N#Cc1cccnc1,inactive,–
Clc1cccc(Cl)c1,inactive,–
Clc1cccc(Cl)c1Cl,inactive,–
Oc1cc(Cl)c(Cl)cc1Cl,–,44.6 µM (active)
CCCCCCCCCCCCc1cccc(S(=O)(=O)O)c1,inactive,–
CC(C)(C)c1ccccc1O,inactive,–
O=C(O)C1(c2ccc3c(c2)OC[C@H](Cc2ccc(-c4ccccc4)cc2)[C@H]3O)CCCC1,–,86.9 µM (active)
CN(C)C(=S)S,–,0.238 µM (active)
OCCN(CCO)CCO,inactive,–
CC(C)O.CC(C)O.OCCN(CCO)CCO.OCCN(CCO)CCO.[Ti],inactive,–
